# PubChem BioAssay
# “And” between values parts separate entries of the source, which are not always exact repeats. Identical values can stand only once. The source made the active and inactive calls.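 How the source made its calls, unless noted: active means normalized viability below 100% at a tested concentration; inactive means the rest.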
# What was measured:
# [1] = sensitizers of A549 cells to miR-34 induction, primary screen, imaging, A549 dox-inducible miR-34, nuclei and caspase counts (AID 1347080;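 active means compounds whose cell count with miR-34 switched on is under 0.7 times the count with it off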); details: A549 miR-34 inducible, Hoechst nuclei count, 48 h
# [2] = survival rescue of mitochondrial mutant cells in low glucose, primary screen, MELAS cybrids, Rieske KO mouse fibroblasts, CellTiter-Glo (AID 1508586;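 active means mean z-score across replicates of 1.96 or higher in either the MELAS or the Rieske mutant cell line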;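 further: z relative to plate mean and SD of compound and empty wells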)
# [3] = ovarian cancer cell viability with rucaparib, profiling panel, oncology-focused library, rucaparib conditional (AID 1508598); details: patient-derived ovarian cancer cells, CellTiter-Glo viability, 144 h, stronger effect = lower value
# [4] = LFS_MB_P medulloblastoma growth inhibition, cell-based, chromothripsis tumors, cisplatin or BGB combos (AID 1671449; in the data active means inhibition above about 80%;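 further: cells exposed for 96 hours; 0% = vehicle DMSO and 100% = killing by high DMSO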); details: LFS_MB_P medulloblastoma cells
# [5] = HDN33 neuroblastoma growth inhibition, cell-based, chromothripsis tumors, cisplatin or BGB combos (AID 1671450; in the data active means inhibition above about 80%;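 further: cells exposed to compound for four days; 0% = vehicle DMSO and 100% = cell killing by high DMSO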); details: HDN33 neuroblastoma cells, stronger effect = higher value
# [6] = ICB984 medulloblastoma cell growth inhibition, synergistic combos for chromothripsis tumors, cisplatin or BGB combos (AID 1671451; call rule not given here;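 further: cells exposed for 96 hours before readout; 0% = vehicle DMSO and 100% = killing by high DMSO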); details: ICB984 medulloblastoma cells, drug combinations, stronger effect = higher value
# [7] = LFS_MB_1R medulloblastoma cell growth inhibition, synergistic combos for chromothripsis tumors, cisplatin or BGB combos (AID 1671452; in the data active means inhibition above about 80%;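 further: cells exposed for 96 hours before readout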); details: LFS_MB_1R medulloblastoma cells, stronger effect = higher value
# [8] = HTB85 osteosarcoma cell growth inhibition, synergistic combos for chromothripsis tumors, BGB or cisplatin IC20 combos (AID 1671453; in the data active means inhibition above about 80%;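 further: cells exposed for 96 hours before readout; 0% = vehicle DMSO and 100% = high DMSO killing control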); details: HTB85 osteosarcoma cells, drug combinations, stronger effect = higher value
# [9] = CRL2098 osteosarcoma cell growth inhibition, synergistic combos for chromothripsis tumors, BGB or cisplatin IC20 combos (AID 1671454; in the data active means inhibition above about 80%;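 further: cells exposed for 96 h before readout; 0% = vehicle DMSO and 100% = killing by high DMSO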); details: CRL2098 osteosarcoma cells, drug combinations, stronger effect = higher value
# [10] = HD-MB03 medulloblastoma cell growth inhibition, synergistic combos for chromothripsis tumors, BGB or cisplatin IC20 combos (AID 1671455; in the data active means inhibition above about 83%;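 further: 0% = vehicle DMSO and 100% = high DMSO as cytotoxic control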); details: HD-MB03 medulloblastoma cells, stronger effect = higher value
# [11] = UWB1.289 ovarian carcinoma cell growth inhibition, synergistic combos for chromothripsis tumors, BGB or cisplatin combos (AID 1671456; in the data active means inhibition above about 80%;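 further: cells exposed to compound for four days; 0% = vehicle DMSO and 100% = killing by high DMSO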); details: UWB1.289 ovarian carcinoma cells, stronger effect = higher value
# [12] = LFS_MB_2R medulloblastoma cell growth inhibition, synergistic combos for chromothripsis tumors, cisplatin combos (AID 1671457; in the data active means inhibition above about 80%;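 further: cells exposed to compound for four days before readout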); details: LFS_MB_2R medulloblastoma cells, stronger effect = higher value
# [13] = MDA-MB-436 breast carcinoma cell growth inhibition, synergistic combos for chromothripsis tumors, BGB or cisplatin combos (AID 1671458; call rule not given here;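 further: cells exposed for 96 hours; 0% = vehicle DMSO and 100% = killing by high DMSO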); details: MDA-MB-436 breast carcinoma growth inhibition, drug combinations, stronger effect = higher value
# [14] = UWB1.289_BRCA1 ovarian cancer growth, cell-based, BGB or cisplatin combinations (AID 1671459; in the data active means inhibition above about 80%); details: UWB1.289 BRCA1 ovarian carcinoma, drug combinations, stronger effect = higher value
# [15] = growth inhibition of BT084 medulloblastoma cells, cell-based, ICGC_MB145, cisplatin and BGB IC40 combos (AID 1671461; in the data active means inhibition above about 80%;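 further: cells exposed to drugs for 96 hours; 0% = vehicle DMSO and 100% = high DMSO full killing control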); details: drug combinations, stronger effect = higher value
# [16] = growth inhibition of RCMB18 medulloblastoma cells, cell-based, cisplatin and BGB IC40 combos (AID 1671462; in the data active means inhibition above about 80%;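 further: cells exposed to compound for four days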); details: stronger effect = higher value
# [17] = growth inhibition of CRL1545 osteosarcoma cells, cell-based, cisplatin and BGB IC20 combos (AID 1671464; in the data active means inhibition above about 80%;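 further: cells exposed to compound for 96 hours before readout; 0% = vehicle DMSO and 100% = high DMSO killing control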); details: stronger effect = higher value
# [18] = measured here: combination with BGB IC40, at 0.05 µM
# [19] = measured here: with BGB IC20 combination, at 0.5 µM
# [20] = measured here: with cisplatin IC20 combination, at 0.5 µM
# [21] = measured here: combination with cisplatin, at 0.5 µM
# [22] = measured here: combination with cisplatin, at 5 µM
compound,measurement,setting,value
O=C(NCC1(c2nc(-c3ccccc3)cs2)CCOCC1)c1cccc(-c2noc(C(F)(F)F)n2)c1,fold change,"[1]; stronger effect = lower value, cell number ratio, induced over uninduced",0.836 (inactive)
same,fold change,[1]; measured here: relative caspase fold change +Dox/-Dox,0.412
same,cell count,"[1]; measured here: total cells with miR-34 induction, stronger effect = lower value",6620
same,cell count,[1]; measured here: total cells without miR-34 induction,7920
same,z-score,"[2]; MELAS cybrid survival, CellTiter-Glo 48 h, stronger effect = higher value",0.0872 (inactive)
same,z-score,"[2]; Rieske KO mouse fibroblast survival, CellTiter-Glo 72 h",0.109
same,viability,"[3]; at 0.000305 µM, OCI-C5x cells, with rucaparib 10 µM, 100% = cells with rucaparib alone",124% (inactive)
same,viability,"[3]; at 0.000305 µM, OCI-C5x cells, without rucaparib",111% (inactive)
same,viability,"[3]; at 0.000305 µM, OCI-P5x cells, with rucaparib 20 µM, 100% = cells with rucaparib alone",98.3% (active)
same,viability,"[3]; at 0.000305 µM, OCI-P5x cells, without rucaparib",94.3% (active)
same,viability,"[3]; at 0.00122 µM, OCI-C5x cells, with rucaparib 10 µM, 100% = cells with rucaparib alone",128% (inactive)
same,viability,"[3]; at 0.00122 µM, OCI-C5x cells, without rucaparib",113% (inactive)
same,viability,"[3]; at 0.00122 µM, OCI-P5x cells, with rucaparib 20 µM, 100% = cells with rucaparib alone",104% (inactive)
same,viability,"[3]; at 0.00122 µM, OCI-P5x cells, without rucaparib",101% (inactive)
same,viability,"[3]; at 0.00488 µM, OCI-C5x cells, with rucaparib 10 µM, 100% = cells with rucaparib alone",127% (inactive)
same,viability,"[3]; at 0.00488 µM, OCI-C5x cells, without rucaparib",117% (inactive)
same,viability,"[3]; at 0.00488 µM, OCI-P5x cells, with rucaparib 20 µM, 100% = cells with rucaparib alone",95.9% (active)
same,viability,"[3]; at 0.00488 µM, OCI-P5x cells, without rucaparib",97.2% (active)
same,viability,"[3]; at 0.0195 µM, OCI-C5x cells, with rucaparib 10 µM, 100% = cells with rucaparib alone",120% (inactive)
same,viability,"[3]; at 0.0195 µM, OCI-C5x cells, without rucaparib",104% (inactive)
same,viability,"[3]; at 0.0195 µM, OCI-P5x cells, with rucaparib 20 µM, 100% = cells with rucaparib alone",95.5% (active)
same,viability,"[3]; at 0.0195 µM, OCI-P5x cells, without rucaparib",89.1% (active)
same,viability,"[3]; at 0.0781 µM, OCI-C5x cells, with rucaparib 10 µM, 100% = cells with rucaparib alone",109% (inactive)
same,viability,"[3]; at 0.0781 µM, OCI-C5x cells, without rucaparib",106% (inactive)
same,viability,"[3]; at 0.0781 µM, OCI-P5x cells, with rucaparib 20 µM, 100% = cells with rucaparib alone",94% (active)
same,viability,"[3]; at 0.0781 µM, OCI-P5x cells, without rucaparib",94.9% (active)
same,viability,"[3]; at 0.313 µM, OCI-C5x cells, with rucaparib 10 µM, 100% = cells with rucaparib alone",132% (inactive)
same,viability,"[3]; at 0.313 µM, OCI-C5x cells, without rucaparib",102% (inactive)
same,viability,"[3]; at 0.313 µM, OCI-P5x cells, with rucaparib 20 µM, 100% = cells with rucaparib alone",95.8% (active)
same,viability,"[3]; at 0.313 µM, OCI-P5x cells, without rucaparib",90.7% (active)
same,viability,"[3]; at 1.25 µM, OCI-C5x cells, with rucaparib 10 µM, 100% = cells with rucaparib alone",135% (inactive)
same,viability,"[3]; at 1.25 µM, OCI-C5x cells, without rucaparib",117% (inactive)
same,viability,"[3]; at 1.25 µM, OCI-P5x cells, with rucaparib 20 µM, 100% = cells with rucaparib alone",88.1% (active)
same,viability,"[3]; at 1.25 µM, OCI-P5x cells, without rucaparib",89.8% (active)
same,viability,"[3]; at 5 µM, OCI-C5x cells, with rucaparib 10 µM, 100% = cells with rucaparib alone",158% (inactive)
same,viability,"[3]; at 5 µM, OCI-C5x cells, without rucaparib",127% (inactive)
same,viability,"[3]; at 5 µM, OCI-P5x cells, with rucaparib 20 µM, 100% = cells with rucaparib alone",78.7% (active)
same,viability,"[3]; at 5 µM, OCI-P5x cells, without rucaparib",84.2% (active)
same,inhibition,"[4]; at 0.5 µM, stronger effect = higher value",16.1% (inactive) and -6.25% (inactive)
same,inhibition,"[4]; measured here: combination with BGB IC20, at 0.005 µM",1.8% and 4.15%
same,inhibition,"[4]; measured here: combination with BGB IC40, at 0.005 µM",2.63% and 14.3%
same,inhibition,[4]; [18],-10.8% and -1.22%
same,inhibition,"[4]; measured here: combination with cisplatin, at 0.5 µM, stronger effect = higher value",3.22% and -32.3%
same,inhibition,"[4]; measured here: combination with cisplatin, at 5 µM, stronger effect = higher value",-16.9% and -3.34%
same,inhibition,"[5]; BGB combo, at 5 µM",-23% and 15.5%
same,inhibition,[5]; at 0.5 µM,-32.5% (inactive) and 16.4% (inactive)
same,inhibition,"[5]; cisplatin combo, at 5 µM",-16.3% and 0.452%
same,inhibition,[5]; [19],-30.2% and 18.4%
same,inhibition,[5]; [20],-45.4% and 11.4%
same,inhibition,"[5]; single agent, at 5 µM",-5.15% and 25.1%
same,inhibition,"[6]; BGB IC20 combo, at 0.005 µM",-22.9% and 2.76%
same,inhibition,"[6]; BGB IC40 combo, at 0.005 µM",9.28% and 13%
same,inhibition,"[6]; BGB IC40 combo, at 0.05 µM",-3.89% and 21%
same,inhibition,[6]; at 0.5 µM,-16.1% (inactive) and 2.22% (inactive)
same,inhibition,"[6]; cisplatin combo, at 0.05 µM",-6.8% and 18.1%
same,inhibition,"[6]; cisplatin combo, at 0.5 µM",-20% and 9.29%
same,inhibition,"[6]; cisplatin combo, at 5 µM",-12.6% and -9.9%
same,inhibition,"[6]; measured here: 5 uM single agent, at 5 µM",-22.5% and 19.3%
same,inhibition,[7]; at 0.5 µM,-33% (inactive) and -1.8% (inactive)
same,inhibition,[7]; [18],-32.4% and 10.2%
same,inhibition,[7]; [21],-76.1% and -10.4%
same,inhibition,[7]; [22],-10.4% and -0.263%
same,inhibition,[8]; at 0.5 µM,-28.5% (inactive) and 1.8% (inactive)
same,inhibition,"[8]; measured here: with BGB IC20, at 0.5 µM",-38.8% and -0.919%
same,inhibition,"[8]; measured here: with BGB IC20, at 5 µM",-58.5% and 4.11%
same,inhibition,"[8]; measured here: with cisplatin IC20, at 0.5 µM",-26.7% and 6.6%
same,inhibition,"[8]; measured here: with cisplatin IC20, at 5 µM",-31.5% and 8.1%
same,inhibition,"[8]; single agent, at 5 µM",-23.9% and 9.32%
same,inhibition,[9]; at 0.5 µM,-56.1% (inactive) and -1.16% (inactive)
same,inhibition,"[9]; measured here: combination with BGB at IC20, at 0.5 µM",-61.3% and -10.8%
same,inhibition,"[9]; measured here: combination with cisplatin at IC20, at 0.5 µM",-66.8% and 10.9%
same,inhibition,[10]; at 0.5 µM,-15.6% (inactive) and 10.1% (inactive)
same,inhibition,"[10]; measured here: combo with BGB at IC20, at 0.5 µM",-9.59% and 1.06%
same,inhibition,"[10]; measured here: combo with cisplatin at IC20, at 0.5 µM",-27.9% and 14.3%
same,inhibition,[11]; at 0.5 µM,-12.3% (inactive) and 13.4% (inactive)
same,inhibition,"[11]; measured here: inhibition with BGB combination, at 0.05 µM",-8.63% and 3.2%
same,inhibition,"[11]; measured here: inhibition with cisplatin combination, at 0.05 µM",0.295% and 28.5%
same,inhibition,[12]; at 0.5 µM,0.9% (inactive) and 4.52% (inactive)
same,inhibition,[12]; [21],0.458% and 8.71%
same,inhibition,[12]; [22],-55.5% and 22.9%
same,inhibition,[13]; at 0.5 µM,-6.26% (inactive) and 2.54% (inactive)
same,inhibition,"[13]; measured here: BGB combination, at 0.5 µM",-4.1% and 0.779%
same,inhibition,"[13]; measured here: BGB combination, at 5 µM",-10.4% and -5.25%
same,inhibition,"[13]; measured here: cisplatin combination, at 0.5 µM",-10.7% and 8.48%
same,inhibition,"[13]; measured here: cisplatin combination, at 5 µM",-13.8% and 11%
same,inhibition,"[14]; BGB combination, concentration series, at 5 µM",-15.2% and 14.2%
same,inhibition,[14]; at 0.5 µM,-10.2% (inactive) and 7.86% (inactive)
same,inhibition,"[14]; cisplatin combination, concentration series, at 5 µM",8.95% and 1.52%
same,inhibition,[15]; at 0.5 µM,-4.68% (inactive) and 10.6% (inactive)
same,inhibition,"[15]; cisplatin combination, at 0.5 µM",-2.52% and 12.6%
same,inhibition,"[15]; cisplatin combination, at 5 µM",12.8% and 27.4%
same,inhibition,"[15]; measured here: BGB IC40 combination 0.05 uM, at 0.05 µM",16% and -10.3%
same,inhibition,"[15]; single agent, at 5 µM",15.3% and 24.7%
same,inhibition,[16]; at 0.5 µM,-34.6% (inactive) and 5.45% (inactive)
same,inhibition,"[16]; cisplatin combo, at 5 µM",-80.8% and -19.2%
same,inhibition,"[16]; measured here: BGB IC40 combination, at 0.05 µM",-21% and 1.81%
same,inhibition,[16]; [21],-74.6% and 3.89%
same,inhibition,"[16]; single agent, at 5 µM",14.7% and 26.4%
same,inhibition,[17]; at 0.5 µM,-45.6% (inactive) and -15.7% (inactive)
same,inhibition,[17]; [19],-23% and -21.2%
same,inhibition,[17]; [20],-60.5% and -14.7%
same,inhibition,"[17]; single agent, at 0.05 µM",-48% and 14.2%
same,inhibition,"[17]; single agent, at 5 µM",36.5% and 43.7%
